Pf Dd2 inh: qHTS Primary assay for Inhibitors of Plasmodium falciparum Dd2 growth in vitro. Potency, µM (titrated, usually from 28.9 µM), for the others: top-dose activity, negative = inhibition, most hits filed as inhibitors. 4.3% of 120,000 active. P. falciparum Dd2 growth, SYBR Green, 72 h; active means well fitted inhibition curve with a large enough effect;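 further: plate controls were DMSO vehicle for no effect and reference drug for full effect; nearly all actives have a fitted effect of over 65% in size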
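Infected erythrocytes (Dd2, 0.3% parasitemia, 2.5% hematocrit final) are added to compound in RPMI-1640/Albumax II medium, grown 72 h at 37C in low oxygen, then lysed with saponin/Triton-X containing SYBR Green and read by fluorescence.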
Numbers without * were called inactive; i = inactive; [ ] = remark or other dose. The full list was thinned out, with hits kept by preference. Potency means the concentration at half of the fitted maximal effect.

SMILES | Pf Dd2 inh
CCOc1ccccc1C1C(C(N)=O)=C(C)Nc2nc(-c3ccccc3Cl)nn21 (stereo not drawn) | -8%
COCC(=O)NC1CCC12CCN(C(=O)c1ccc(OC)cc1)CC2 (stereo not drawn) | 5%
CN(Cc1ccccc1C(F)(F)F)Cc1cccc2ccccc12 | i
CCC[C@H]1CN(S(=O)(=O)c2cnn(CCC)c2)C[C@@H]1N | 11µM*
CCOc1ccccc1CNC(=O)[C@H]1CCC[C@H]1NC(=O)c1ccc(OC)cc1 | 11µM*
COc1cccc(-c2cc(C(=O)Nc3ccc(F)cc3)[nH]n2)c1 | 2.5µM*
O=C(NC1CC1)c1ccc(Cn2c(SCc3ccc(F)cc3)nc3cccnc32)cc1 | -2%
COCCC1(NC(=O)c2cc(C)n(C)n2)CCN(C2CCOCC2)CC1 | -13%
CC(=O)N1CCc2c(sc3c2c(=O)n(-c2ccccc2)c(=O)n3CC(=O)Nc2cc(C)cc(C)c2)C1 | -3%
Cc1cccc(CC(=O)N(C)CC2CCOCC2)c1 | 39%
Cc1ccc(OCc2nc(C3CN(C(=O)Cc4ccsc4)C3)no2)cc1 | 10%
CN(C)c1ncnc2sc3c(c12)CCN(Cc1ccco1)C3 | 4µM*
COCCN1CCCN(C(=O)c2cc(C)cc(C)c2)c2ccccc21 | i
O=c1c2cc3c(cc2n(Cc2cccc(Cl)c2)c(=O)n1Cc1nc(-c2ccccc2)no1)OCO3 | 16%
CCOc1ccc(NC(=O)c2oc3ccccc3c2NC(=O)COc2cccc(OC)c2)cc1 | 13%
COCC(=O)N[C@H]1C[C@@H](CO)N(Cc2scnc2C)C1 | i
COc1ccc(CC(=O)N2CCC3(CC2)C(=O)NCN3C(=O)C2CCCC2)cc1 | 2%
Cn1ccnc1C(=O)N1CCCC(c2nc(-c3cccnc3)no2)CCNC(=O)CC1 (stereo not drawn) | -1%
Cc1ccc(NC(=O)Cn2nc3n(c2=O)CCCCC3)cc1F | 12%
COc1ccc(NC(=O)c2cc3n(n2)CC(c2ccc(Cl)cc2)OC3)cc1OC (stereo not drawn) | -17%
CCOc1ccc(-c2cn3c(n2)sc2cc(C(=O)NCCc4ccc(OC)c(OC)c4)ccc23)cc1 | 3.5µM*
O=C(NC1C[C@H]2CC[C@@H](C1)N2C(=O)CC1CCCC1)c1ccc(F)cc1 (stereo partly drawn) | -19%
Cc1nc2c(c(-c3ccc(O)cc3)n1)CN(Cc1ccc(F)cc1)CCC2 | i
O=c1[nH]c2cccnc2n1CCc1ccccc1 | i
O=C1CC(c2noc(-c3cc(F)ccc3F)n2)CN1c1ccc(Cl)cc1 (stereo not drawn) | 32%
SMILES | Pf Dd2 inh
COc1ccc(OC)c(NC(=O)c2c(NCc3ccc(OC)c(OC)c3)sc3c2CCC(C)C3)c1 (stereo not drawn) | 5.6µM*
Cc1cc(C(=O)N2CCCn3nc(C(=O)NCCN(C)C)cc3C2)ccc1F | -2%
COCCNC(=O)c1c(C)oc2c1CN(Cc1cccc(F)c1)CC2 | 5µM*
O=C1c2c(nc(COc3ccccc3)n2Cc2ccccc2)NCCN1Cc1ccccc1 | -34%[44.1 µM]
Cc1ccccc1C(=O)N1CCC(C(NC(=O)c2cccs2)C(=O)N2CCCCC2)CC1 (stereo not drawn) | -24%
Cn1nccc1CN1CCC2(CN[S+](=O)([O-])c3ccccc3N2)C1 (stereo not drawn) | 6%
Cc1ccc2oc(C(=O)N3CCC(c4nc5ccccc5s4)CC3)c(C)c2c1 | 31%
COc1cc2c(cc1OC)C(CNC(=O)c1ccccc1Cl)N(C(=O)Nc1ccccc1F)CC2 (stereo not drawn) | -3%
Cc1ccc(C(C(=O)NCc2ccc(O)cc2)N(C)C)cc1 (stereo not drawn) | -35%
CCN1c2cc(C(=O)Nc3ccc(Cl)c(C)c3)ccc2C(=O)N2CCCCCC21 (stereo not drawn) | 6.3µM*
COc1ccc(CNC(=O)c2cc(C3CC3)nc3c2c(C)nn3-c2cccc(Cl)c2C)cc1 | 6%
CNC(=O)[C@@H]1CN(C(=O)c2cc3ccccc3[nH]2)C[C@H]1COC | -10%
CCCCN1C(=O)[C@@H]2C[C@@H](O)CN2C2(CN(C3CCN(C)CC3)C2)C1=O | 2%[44.1 µM]
O=C(c1ccc(N2CC[C@@H](O)C2)nc1)N1CCC(Oc2cccnc2)CC1 | -6%
COc1cccc(C2CNC(=O)c3nc(-c4ccc(C(=O)N(C)C)o4)[nH]c3C2)c1 (stereo not drawn) | i
O=C1[C@H]2CN(Cc3ccc(F)cc3Cl)C[C@H]2C(=O)N1Cc1ccc2c(c1)OCO2 | -2%
CCOC(=O)COc1ccc(C2C(C(=O)OC)=C(C)NC3=C2C(=O)c2ccccc23)cc1Cl (stereo not drawn) | -6%
CC(C)Oc1ccccc1CN1CCC2(CC1)CC(O)CCO2 (stereo not drawn) | 5µM*
COc1ccc2c(c1)OCC(CNC(=O)c1ccc(-c3nnn(C)n3)cc1)C2 (stereo not drawn) | 2%
COC[C@@H]1CN(Cc2ccc(C)cn2)C[C@H]1C(=O)N(C)C | -22%
COCc1ncc(C)n1CCNC(=O)c1cc(-c2ccc(C)cc2)n[nH]1 | i
CC(C)(C)C(Cn1ccnc1)NC(=O)c1cc(COc2ccc3c(c2)CCCC3)on1 (stereo not drawn) | 8.9µM*
COc1ccc(CNc2cc3c(cn2)CN(C)CCN3C)cc1OC | i
CC1(C(=O)NC2CCCCC2)Cc2ccccc2C(=O)N1Cc1ccc(F)cc1 (stereo not drawn) | 19%
CC(=O)Nc1ccc(NC(=O)Cn2cccc2-c2nc(-c3ccc(F)cc3)no2)cc1 | -18%
SMILES | Pf Dd2 inh
CC(C)CNC(=O)c1cc(C2CC2)nc2c1c(C1CCCN1)nn2-c1ccccc1 (stereo not drawn) | 4.5µM*
O=C(NC1CCN(C(=O)N2CC3CC(C2)[C@H]2CCCC(=O)N2C3)CC1)c1ccncc1 (stereo partly drawn) | -20%
CCOC(=O)C1(Cc2cccc(OC)c2)CCNCC1 | 5µM*
COc1ccc(Nc2ncncc2-c2nc(-c3ccccc3)no2)cc1OC | i
Cc1noc(C2CCCCCN2C(=O)CC2CCCC2)n1 (stereo not drawn) | 3%
Cc1cccc(C(=O)N2C(C(=O)NCc3ccccc3)COC23CCN(C(=O)CC(C)(C)C)CC3)c1 (stereo not drawn) | 7.9µM*
COc1ccc(-c2ccccc2NC(=O)C2CCCN2S(C)(=O)=O)cc1 (stereo not drawn) | -6%
COc1ccc(NC(=O)Cn2cccc2-c2nc(-c3ccc(F)cc3)no2)cc1 | 2.5µM*
Cc1ccc(NC(=O)C2CCC(CNS(=O)(=O)c3cccc4nsnc34)CC2)c(C)c1 (stereo not drawn) | 1%
CCOc1ccc(NC(=O)N2CCC(c3ccc(C)cc3)C2)cc1 (stereo not drawn) | i
COc1ccc(-c2cn3nc(N4CCC(C(=O)Nc5cc(Cl)ccc5OC)CC4)sc3n2)cc1 | i
CC(=O)Nc1ccc(Cl)c(C(=O)N(C)Cc2sccc2C)c1 | -1%
CCOC(=O)N1CCc2c(sc3c2C(=O)NC(c2cc(OC)c(O)c(OC)c2)N3)C1 (stereo not drawn) | -15%
COc1cc(CNCCCO)ccc1OCC(O)CN1CCSCC1 (stereo not drawn) | -13%
COCCOCC1(CNC(=O)Nc2cccnc2)C[C@@H](O)[C@@H](O)C1 (stereo partly drawn) | 4%[44.1 µM]
CCOC(=O)C1=CN(CC(=O)Nc2cc(F)ccc2F)S(=O)(=O)N=C1C | 44%
CC(C)=CCC1(C(=O)O)CCCN(C(=O)c2cn(C)nc2C)C1 (stereo not drawn) | -3%

Bioassay records (PubChem)
